The panel holds about 83,000 compounds, 20% with a hit somewhere; the sample as a whole holds those more often.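 The test compound was applied at a single concentration to cells in 96-well plates for 48 hours, and percent growth was recorded.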 Unmarked numbers belong to inactive results. Active and inactive are the calls of the source. How the source made its calls: active means growth percent below 10; inactive means the rest.

We go through eight molecules from PubChem BioAssay (NCI).

Some test systems named below: NCI-H23 lung; NCI-H226 lung; NCI-H322M lung; HOP-62 NSCLC; NCI-H460 lung; HOP-92 NSCLC; NCI-H522 lung; A549/ATCC NSCLC; 786-0 renal; COLO 205 colon; DU-145 prostate; K-562 leukemia; MALME-3M melanoma; MDA-MB-231 breast; RXF 393 renal; SF-268 CNS; SF-295 CNS; SF-539 CNS; M14 melanoma; UACC-257 melanoma.
Experiment in all cases: NCI-60 one-dose screen, 48 h (100 = growth as untreated, 0 = no growth, -100 = all killed)
Holding throughout (settings): 10 µM unless noted

With `CC(CC1CCCCC1)NCc1ccccc1` (stereo not drawn), the growth was 85.7% in the test on NCI-H23 lung; 101% in the test with NCI-H226 lung; 95% in the test on NCI-H322M lung; 102% in the test on HOP-62 NSCLC; 105% in the test on NCI-H460 lung; 80.1% with HOP-92 NSCLC. For the same molecule, the growth was 94.6% in the test with NCI-H522 lung; 98.2% in the test on A549/ATCC NSCLC; 99.9% with 786-0 renal; 103% with COLO 205 colon; 108% in the test with DU-145 prostate; 109% in the test on K-562 leukemia. Also, the growth was 88.9% with MALME-3M melanoma; 97.3% in the test on MDA-MB-231 breast; 99.6% in the test on RXF 393 renal; 103% in the test with SF-268 CNS; 93.6% in the test on SF-295 CNS; 103% in the test on SF-539 CNS. The growth in the test with M14 melanoma was 90.2%.
As for `CCCCCCCOC(C(=O)OCCN(CC)CC)(c1ccccc1)c1ccccc1`, the growth with NCI-H23 lung was 87.7%; in the test with NCI-H226 lung, 96.4%; in the test with NCI-H322M lung, 98.7%; with HOP-62 NSCLC it was 89.6%; in the test with NCI-H460 lung, 84.4%; in the test with HOP-92 NSCLC it was 67.6%. Moreover, the growth is 73.4% with NCI-H522 lung; 90.8% in the test on A549/ATCC NSCLC; 65.8% in the test on 786-0 renal; 95.3% with COLO 205 colon; 86.9% in the test with DU-145 prostate; 56.6% in the test with K-562 leukemia. For the same molecule, the growth in the test on MALME-3M melanoma was 100%; with MDA-MB-231 breast, 82.5%; in the test on RXF 393 renal, 92.4%; in the test with SF-268 CNS, 87.9%; with SF-295 CNS, 123%; in the test with SF-539 CNS, 96.9%. Moreover, the growth in the test on M14 melanoma is 90.5%.
For the molecule `C[C@]12CC[C@H]3[C@@H](CC[C@]4(O)C[C@@H](O[C@@H]5O[C@H](CO)[C@@H](O[C@@H]6OC[C@@H](O)[C@H](O)[C@H]6O)[C@H](O)[C@H]5O)CC[C@]34C=O)[C@@]1(O)CC[C@@H]2C1=CC(=O)OC1`, the growth in the test on NCI-H23 lung is -37.1% (active); in the test with NCI-H226 lung it was -2.96% (active); with NCI-H322M lung, -13.2% (active); in the test on HOP-62 NSCLC it was -68.4% (active); in the test on NCI-H460 lung it was -9.57% (active); with HOP-92 NSCLC, 43.7%. Also, the growth with NCI-H522 lung is -35.2% (active); in the test on A549/ATCC NSCLC, -89.8% (active); with 786-0 renal, 0.0388% (active); in the test on COLO 205 colon, 17.8%; with DU-145 prostate, -62.4% (active); with K-562 leukemia, 4.28% (active). For the same molecule, the growth in the test with MALME-3M melanoma was -25% (active); with MDA-MB-231 breast, 42.2%; with RXF 393 renal, -19.4% (active); with SF-268 CNS it was -44.6% (active); in the test on SF-295 CNS it was 8.52% (active); in the test on UACC-257 melanoma, -3.23% (active). Besides, the growth with M14 melanoma was 23.8%.
Regarding `O=C(O)C1C(C(=O)O)C2(Cl)C(Cl)=C(Cl)C1(Cl)C2(Cl)Cl.[Hg]` (stereo not drawn), the growth in the test on NCI-H23 lung was 90.7%; in the test with NCI-H226 lung, 106%; in the test with NCI-H322M lung, 107%; in the test with HOP-62 NSCLC it was 103%; in the test with NCI-H460 lung, 98.8%; in the test on HOP-92 NSCLC it was 127%. The growth in the test with NCI-H522 lung was -50.2% (active); with A549/ATCC NSCLC it was 85%; in the test on 786-0 renal, 88%; with COLO 205 colon it was 103%; in the test on DU-145 prostate, 96.7%; with K-562 leukemia it was 15.1%. Besides, the growth with MALME-3M melanoma is 69.5%; with MDA-MB-231 breast, 86.4%; in the test on RXF 393 renal it was 123%; in the test with SF-268 CNS, 97.5%; in the test on SF-295 CNS, 95.2%; in the test with SF-539 CNS, 102%. Also, the results for the growth with UACC-257 melanoma and in the test on M14 melanoma were 74.7% and 80.2%, respectively.
`CCCCOc1ccc(C(N)Cc2ccccc2)cc1` (stereo not drawn): the growth in the test on NCI-H23 lung was 104%; in the test with NCI-H226 lung it was 112%; in the test on NCI-H322M lung, 92.4%; in the test with HOP-62 NSCLC it was 107%; with NCI-H460 lung, 95.5%; with HOP-92 NSCLC, 41%. The growth is 93% in the test on NCI-H522 lung; 90% with A549/ATCC NSCLC; 75.3% in the test with 786-0 renal; -43.2% (active) with COLO 205 colon; 109% in the test with DU-145 prostate; 54.2% with K-562 leukemia. The growth in the test with MALME-3M melanoma is 106%; with MDA-MB-231 breast, 75.1%; with RXF 393 renal it was 104%; in the test with SF-268 CNS it was 85.4%; with SF-295 CNS it was 113%; in the test with SF-539 CNS, 102%. The growth with M14 melanoma was 87.1%.
As to `[Au+].[N-]=C=O.c1ccc(CN2[CH-]N(Cc3ccccc3)C(c3ccccc3)=C2c2ccccc2)cc1`, the growth with NCI-H23 lung is 79.5%; in the test on NCI-H226 lung, 107%; in the test with NCI-H322M lung it was 112%; in the test with HOP-62 NSCLC, 116%; in the test with NCI-H460 lung, 98.5%; with HOP-92 NSCLC it was 81.4%. In addition, the growth in the test on NCI-H522 lung was 5.83% (active); with A549/ATCC NSCLC, 92.7%; with 786-0 renal, 90.2%; with COLO 205 colon, 92.5%; in the test on DU-145 prostate it was 86.5%; with K-562 leukemia it was 20.8%. In addition, the growth in the test on MALME-3M melanoma was 70%; in the test with MDA-MB-231 breast, 86.4%; in the test on RXF 393 renal, 83%; with SF-268 CNS it was 84.5%; with SF-539 CNS, 110%; in the test with UACC-257 melanoma, 99.8%. Also, the growth in the test with M14 melanoma was 81.3%.
Take `COc1cc(/C=C\c2cc(OC)c(OC)c(OC)c2)cc(N/C=C\C(=O)c2cc(OC)c(OC)c(OC)c2)c1OC`: the growth in the test on NCI-H23 lung is 29.6%; with NCI-H226 lung it was 47.2%; in the test on NCI-H322M lung, 36.8%; in the test on HOP-62 NSCLC, 13.3%; in the test on NCI-H460 lung, 17.3%; in the test with HOP-92 NSCLC, -9.27% (active). In addition, the growth is 6.46% (active) with NCI-H522 lung; 40% in the test on A549/ATCC NSCLC; 44% in the test with 786-0 renal; 3.1% (active) with COLO 205 colon; 27.2% in the test with DU-145 prostate; 16.2% with K-562 leukemia. For the same molecule, the growth in the test with MALME-3M melanoma was 25.9%; in the test with MDA-MB-231 breast, 42.7%; in the test with RXF 393 renal, 17.4%; with SF-268 CNS, 41.1%; in the test on SF-539 CNS it was -9.74% (active); in the test on UACC-257 melanoma it was 68.1%. Further, in the test on M14 melanoma, the growth was 2.89% (active).
As for `COc1ccc(/C=C\c2cc(OC)c(OC)c(OC)c2)cc1OCC(=O)Nc1nc2ccc(F)cc2s1`, the growth in the test with NCI-H23 lung was 34.4%; in the test with NCI-H226 lung, 42.4%; in the test with NCI-H322M lung, 70.8%; with HOP-62 NSCLC, 51%; in the test with NCI-H460 lung, 23.9%; in the test with HOP-92 NSCLC, 57.7%. Moreover, the growth was 6.14% (active) with NCI-H522 lung; 31% in the test with A549/ATCC NSCLC; 65% in the test with 786-0 renal; 32.3% in the test with COLO 205 colon; 30.2% with DU-145 prostate; 38.1% in the test on K-562 leukemia. The growth in the test with MALME-3M melanoma is 38.3%; in the test on MDA-MB-231 breast it was 46.7%; in the test with RXF 393 renal it was 9.41% (active); in the test on SF-268 CNS it was 49.2%; in the test on SF-539 CNS it was 26.7%; with UACC-257 melanoma, 51%. Also, the growth in the test with M14 melanoma was 51.9%.
